Our source for the normalised cell viability values is the supplement of paper PMC6609913.

This assay deals with V-C8 + BRCA2 (BRCA2-proficient hamster cells). In words: normalised cell viability (fraction of plate median); higher = more viable cells (less toxic). Conditions: 5 µM. In short, it runs like this: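 Hamster V-C8 cells lacking BRCA2 and V-C8 cells with BRCA2 restored were seeded in 96-well plates. Library drugs (10 mM DMSO stocks) were added 24 h later at 5 μM in 100 μl medium, next to DMSO control wells, for 3 days (screen 1) or 6 days (screen 2). Cell viability was read by resazurin assay, median-plate normalised (modified robust per cent of sample), and triplicate wells were averaged.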

Counter-ions that a name gives are not always drawn. ± gives the standard deviation of the averaged measurements. In all, about 1,300 compounds were measured (“normalised cell viability”: median about 1, lowest 2% from about 0.15 on). What follows is part of a selection rich in the lowest values, with near analogues and random picks from the rest.

For `CC(=O)Nc1ccc(CC(=O)O)cc1` [Actarit], the normalised cell viability (treatment time: 3 days) is 1.038 ± 0.0059 and the normalised cell viability (treatment time: 6 days) worked out at 1.07 ± 0.12.

On to `CNC(=O)c1c(I)c(C(=O)NCC(=O)Nc2c(I)c(C(=O)O)c(I)c(C(=O)NCCO)c2I)c(I)c(N(C)C(C)=O)c1I` [Ioxaglic acid], for which the normalised cell viability is, setting by setting: (treatment time: 3 days) 1 ± 0.058; (treatment time: 6 days) 1.11 ± 0.086.

As to `C=C1/C(=C\C=C2/CCC[C@]3(C)[C@@H]([C@H](C)CCCC(C)C)CC[C@@H]23)C[C@@H](O)C[C@@H]1O` [Alfacalcidol], the normalised cell viability reads like this: (treatment time: 3 days) 0.751 ± 0.062; (treatment time: 6 days) 0.719 ± 0.094.

With `OC(CCN1CCCC1)(c1ccccc1)C1CCCCC1` (stereo not drawn) [Procyclidine hydrochloride], the normalised cell viability is, setting by setting: (treatment time: 3 days) 0.981 ± 0.047; (treatment time: 6 days) 0.987 ± 0.012.

On to `O=S(=O)(O)CCS` [Mesna], for which the normalised cell viability worked out at 1.06 ± 0.07 (treatment time: 3 days) and 1.02 ± 0.024 (treatment time: 6 days).

In the case of `Nc1c2c(nc3ccccc13)CCCC2` [Tacrine hydrochloride], the normalised cell viability runs as follows: (treatment time: 3 days) 0.905 ± 0.038; (treatment time: 6 days) 1.09 ± 0.014.

On to `COc1cc([C@@H]2c3cc4c(cc3[C@@H](O[C@@H]3O[C@@H]5CO[C@@H](C)O[C@H]5[C@H](O)[C@H]3O)[C@H]3COC(=O)[C@H]23)OCO4)cc(OC)c1O` [Etoposide], for which the normalised cell viability by setting is: (treatment time: 3 days) 0.141 ± 0.0097; (treatment time: 6 days) 0.15 ± 0.017.

On to `CC(C)C(=O)c1c(C(C)C)nn2ccccc12` [Ibudilast], for which the normalised cell viability came out at 0.987 ± 0.062 (treatment time: 3 days) and 0.981 ± 0.061 (treatment time: 6 days).

As for `CO[C@@]1(NC(=O)CSCC#N)C(=O)N2C(C(=O)O)=C(CSc3nnnn3C)CS[C@@H]21` [Cefmetazole sodium salt], the normalised cell viability by setting is: (treatment time: 3 days) 0.959 ± 0.029; (treatment time: 6 days) 0.98 ± 0.072.

For `Nc1ccc(S(=O)(=O)Nc2ncccn2)cc1` [Sulfadiazine], the normalised cell viability worked out at 1.01 ± 0.068 (treatment time: 3 days) and 1.024 ± 0.0048 (treatment time: 6 days).

Take `CC(=O)OCC(=O)[C@@]12OC(C)(C)O[C@@H]1C[C@H]1[C@@H]3C[C@H](F)C4=CC(=O)C=C[C@]4(C)[C@@]3(F)[C@@H](O)C[C@@]12C` [Fluocinonide]: the normalised cell viability runs as follows: (treatment time: 3 days) 1.04 ± 0.017; (treatment time: 6 days) 1.06 ± 0.04.

Turning to `O=C(Nc1cccc2c(=O)cc(-c3nnn[nH]3)oc12)c1ccc(OCCCCc2ccccc2)cc1` [Pranlukast], the normalised cell viability by setting is: (treatment time: 3 days) 1.06 ± 0.05; (treatment time: 6 days) 1.08 ± 0.049.

As for `CC(=O)[C@H]1CC[C@H]2[C@@H]3CC=C4C[C@@H](O)CC[C@]4(C)[C@H]3CC[C@]12C` [Pregnenolone], the normalised cell viability turned out to be 1 ± 0.067 (treatment time: 3 days) and 1.07 ± 0.12 (treatment time: 6 days).

Turning to `O=C(O[C@@H]1C[C@@H]2C[C@H]3C[C@H](C1)N2CC3=O)c1c[nH]c2ccccc12` [Dolasetron mesilate], the normalised cell viability by setting is: (treatment time: 3 days) 1.06 ± 0.19; (treatment time: 6 days) 1.02 ± 0.03.

On to `COCCCC/C(=N\OCCN)c1ccc(C(F)(F)F)cc1` [Fluvoxamine maleate], for which the normalised cell viability (treatment time: 3 days) came to 0.97 ± 0.029 and the normalised cell viability (treatment time: 6 days) amounted to 1.17 ± 0.13.

`O=C(CCCN1CCN(c2ccccn2)CC1)c1ccc(F)cc1` [Azaperone]: the normalised cell viability (treatment time: 3 days) was determined as 1.1 ± 0.34 and the normalised cell viability (treatment time: 6 days) turned out to be 0.902 ± 0.052.

`CCN(CC)C(=O)/C(C#N)=C/c1cc(O)c(O)c([N+](=O)[O-])c1` [Entacapone]: the normalised cell viability by setting is: (treatment time: 3 days) 0.944 ± 0.013; (treatment time: 6 days) 1.03 ± 0.03.

With `OCC(O)CN1CCN(c2ccccc2)CC1` (racemic) [Dropropizine (R,S)], the normalised cell viability (treatment time: 3 days) is 1.07 ± 0.041 and the normalised cell viability (treatment time: 6 days) is 0.9583 ± 0.0092.

With `CCC1NC(=O)c2cc(S(N)(=O)=O)c(Cl)cc2N1` (stereo unspecified) [Quinethazone], the normalised cell viability was 0.989 ± 0.058 (treatment time: 3 days) and 0.989 ± 0.073 (treatment time: 6 days).

`CCCN[C@H]1CCc2nc(N)sc2C1` [Pramipexole]: the normalised cell viability is, setting by setting: (treatment time: 3 days) 0.9625 ± 0.0076; (treatment time: 6 days) 0.987 ± 0.022.

`CC(C)NCC(O)c1cc(O)cc(O)c1` (stereo unspecified) [Metaproterenol sulfate, orciprenaline sulfate]: the normalised cell viability is 1.03 ± 0.023 (treatment time: 3 days) and 1.04 ± 0.02 (treatment time: 6 days).

In the case of `COC(=O)C1=C(C)NC(C)=C(C(=O)OC2CCCN(Cc3ccccc3)C2)C1c1cccc([N+](=O)[O-])c1` (stereo unspecified) [Benidipine hydrochloride], the normalised cell viability amounted to 0.988 ± 0.065 (treatment time: 3 days) and 0.97 ± 0.04 (treatment time: 6 days).

As to `CN1CCCC(CC2c3ccccc3Sc3ccccc32)C1` (stereo not drawn) [Metixene hydrochloride], the normalised cell viability by setting is: (treatment time: 3 days) 0.867 ± 0.014; (treatment time: 6 days) 0.888 ± 0.012.

For the molecule `O=C1c2c(O)ccc(O)c2C(=O)c2c(NCCNCCO)ccc(NCCNCCO)c21` [Mitoxantrone dihydrochloride], the normalised cell viability is, setting by setting: (treatment time: 3 days) 0.123 ± 0.0098; (treatment time: 6 days) 0.124 ± 0.0098.

Consider `COc1cccc2c1C(=O)c1c(O)c3c(c(O)c1C2=O)C[C@@](O)(C(C)=O)C[C@@H]3O[C@H]1C[C@H](N)[C@H](O)[C@H](C)O1` [Daunorubicin hydrochloride], for which the normalised cell viability came out at 0.136 ± 0.0082 (treatment time: 3 days) and 0.128 ± 0.015 (treatment time: 6 days).

Take `CN1C2CCCC1CC(NC(=O)c1nn(C)c3ccccc13)C2` (stereo unspecified) [Granisetron]: the normalised cell viability by setting is: (treatment time: 3 days) 1.03 ± 0.036; (treatment time: 6 days) 1.01 ± 0.017.

In the case of `CC[C@H](C)C(=O)O[C@H]1CCC=C2C=C[C@H](C)[C@H](CC[C@@H]3C[C@@H](O)CC(=O)O3)[C@H]21` [Mevastatin], the normalised cell viability (treatment time: 3 days) stood at 0.246 ± 0.0034 and the normalised cell viability (treatment time: 6 days) stood at 0.23 ± 0.011.

With `CC1(C)OC(=O)NC1=O` [Dimethadione], the normalised cell viability (treatment time: 3 days) worked out at 1.08 ± 0.064 and the normalised cell viability (treatment time: 6 days) turned out to be 0.964 ± 0.043.

With `CC(=O)CC(c1ccc([N+](=O)[O-])cc1)c1c(O)c2ccccc2oc1=O` (stereo not drawn) [Acenocoumarol], the normalised cell viability came out at 0.92 ± 0.023 (treatment time: 3 days) and 0.979 ± 0.053 (treatment time: 6 days).

For the molecule `Cc1cccc(N(C)C(=S)Oc2ccc3ccccc3c2)c1` [Tolnaftate], the normalised cell viability is, setting by setting: (treatment time: 3 days) 1.02 ± 0.027; (treatment time: 6 days) 1.04 ± 0.044.

In the case of `CNC(=C[N+](=O)[O-])NCCSCc1csc(CN(C)C)n1` [Nizatidine], the normalised cell viability reads like this: (treatment time: 3 days) 1 ± 0.012; (treatment time: 6 days) 1.05 ± 0.042.

As to `COc1ccc2cc(CCC(C)=O)ccc2c1` [Nabumetone], the normalised cell viability runs as follows: (treatment time: 3 days) 1.05 ± 0.12; (treatment time: 6 days) 1.02 ± 0.044.

For `CCN(CC)CCOCCOC(=O)C1(c2ccccc2)CCCC1` [Carbetapentane citrate], the normalised cell viability came to 0.163 ± 0.0089 (treatment time: 3 days) and 0.181 ± 0.0049 (treatment time: 6 days).

`CCc1cccc2c3c([nH]c12)C(CC)(CC(=O)O)OCC3` (stereo unspecified) [Etodolac]: the normalised cell viability is, setting by setting: (treatment time: 3 days) 0.922 ± 0.034; (treatment time: 6 days) 1.04 ± 0.084.

In the case of `NCCc1c[nH]cn1` [Histamine dihydrochloride], the normalised cell viability (treatment time: 3 days) came out at 0.994 ± 0.016 and the normalised cell viability (treatment time: 6 days) stood at 0.991 ± 0.064.

`CC(=O)OCC(=O)[C@@]1(O)[C@H](C)C[C@H]2[C@@H]3CCC4=CC(=O)C=C[C@]4(C)[C@@]3(F)[C@@H](O)C[C@@]21C` [Dexamethasone acetate]: the normalised cell viability is 1.08 ± 0.057 (treatment time: 3 days) and 1.02 ± 0.056 (treatment time: 6 days).

For `N#Cc1ccc(C2CCCc3cncn32)cc1` (stereo unspecified) [Fadrozole hydrochloride], the normalised cell viability (treatment time: 3 days) came out at 0.955 ± 0.11 and the normalised cell viability (treatment time: 6 days) was 0.949 ± 0.078.

In the case of `O=C1c2c(O)cccc2Cc2cccc(O)c21` [Anthralin], the normalised cell viability (treatment time: 3 days) turned out to be 0.979 ± 0.036 and the normalised cell viability (treatment time: 6 days) was determined as 0.978 ± 0.018.

Regarding `Nc1nc(NC2CC2)c2ncn([C@H]3C=C[C@@H](CO)C3)c2n1` [Abacavir Sulfate], the normalised cell viability turned out to be 1.04 ± 0.02 (treatment time: 3 days) and 1.07 ± 0.034 (treatment time: 6 days).

As to `CCCCCCCCNC(C)C(O)c1ccc(SC(C)C)cc1` (stereo unspecified) [Suloctidil], the normalised cell viability reads like this: (treatment time: 3 days) 0.653 ± 0.045; (treatment time: 6 days) 0.743 ± 0.068.

Take `CC(=O)c1ccc(S(=O)(=O)NC(=O)NC2CCCCC2)cc1` [Acetohexamide]: the normalised cell viability (treatment time: 3 days) stood at 1.22 ± 0.019 and the normalised cell viability (treatment time: 6 days) was determined as 1.025 ± 0.0097.

`CC(C)NCC(O)c1ccc(O)c(O)c1` (single isomer, unassigned; (+)) [(+)-Isoproterenol (+)-bitartrate salt]: the normalised cell viability is 1 ± 0.048 (treatment time: 3 days) and 1.05 ± 0.07 (treatment time: 6 days).

`C=CCOC(Cn1ccnc1)c1ccc(Cl)cc1Cl` (stereo not drawn) [Enilconazole]: the normalised cell viability (treatment time: 3 days) was 0.985 ± 0.021 and the normalised cell viability (treatment time: 6 days) turned out to be 1.04 ± 0.013.
